Assay outcomes from PubChem BioAssay.
An excerpt weighted towards active compounds, which were near 3.4% of everything screened.
FBW7 act: human FBW7 E3 ligase activation, primary screen | Q969H0 | AlphaScreen FBW7–phospho-cyclin E peptide binding, activator screen | normalized activity (activation), % at 26.1 µM | 0.13% of 650,000 active | AID 1259310; in the data active means normalized activity above about 1.9%;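 further: purified mutant Fbw7 with reduced substrate affinity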
GPR151 activ: activators of human GPR151; activation, % at 11.2 µM; PathHunter beta-arrestin GPR151 cells, luminescence; 1% of 650,000 active; AID 1508602; in the data active means activation above about 4.9%
MITF inh: blocks human microphthalmia-associated transcription factor; AlphaScreen MITF homodimerization, bead proximity signal; inhibition, % at 2.6 µM; 0.91% of 650,000 active; in the data active means inhibition above about 50%
TEAD-YAP inh: TEAD-YAP interaction inhibition. HEK-TIYL cells, TEAD-Gal4/YAP UAS-luciferase luminescence. inhibition, % at 9.12 µM. AID 1259422. 1.4% of 640,000 active; in the data active means inhibition above about 32%
GPR151 confirm: confirmation of human GPR151 activators; shares compounds with GPR151 activ; activation, % at 11.2 µM; GPR151 PathHunter beta-arrestin cells, luminescence, 90 min; % of EA-reagent control over plate median; 6,700 tested, under 10 active;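 active means mean percent activation across replicates above the confirmation screen cutoff of 4.91%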
GPR119 counter: GPR119 activation, counter-screen for GPR151 activators. activation, % at 11.2 µM. shares compounds with GPR151 activ. 0.3% of 6,700 active. AID 1508611. GPR119 PathHunter beta-arrestin cells, luminescence, 90 min; 0 = compound-well median, 100 = enzyme-acceptor control;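 active means mean percent activation in the counterscreen above 29.09%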;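 further: counterscreen on off-target GPR119 to flag nonselective hits from the GPR151 activator screen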
Large screens that a line does not name were inactive (follow-up assays come after a bar, where shown).

COc1cccc(Nc2cc(N3CCCCC3)c3noc4c3c2C(=O)c2ccccc2-4)c1	none
Cc1nc(NCc2ccco2)c2c3c(sc2n1)CCCC3	none
Cc1ccc(C)c(Cc2c(C)nc3nc(SCc4cc(=O)n5c(C)cccc5n4)nn3c2C)c1	none
O=C(O)c1ccc(CNc2c(N3CCCCC3)c(=O)c2=O)cc1	GPR151 activ 7.5 | GPR151 confirm inactive | GPR119 counter inactive
Cc1nc(CC2(C)C(=O)Nc3cc(C(F)(F)F)ccc32)cs1 (centres undefined)	none
COc1cc2c(cc1O)CCC1C2CC[C@@]2(C)C1CC[C@@H]2O (some centres undefined)	none (no result: TEAD-YAP inh)
COc1cc(/C=C/C(=O)NC(C)c2ccccc2)cc(OC)c1OC (centres undefined)	none
NC(=O)C1(N2CCCCC2)CCN(S(=O)(=O)c2ccc(Cl)cc2)CC1	GPR151 activ 5.4 | GPR151 confirm inactive | GPR119 counter inactive
O=C(O)C(=O)/C=C(\O)c1ccc(Cl)cc1	GPR151 activ 13 | GPR151 confirm inactive | GPR119 counter inactive
CC1CCCCC1NC(=O)C1c2ccccc2C(=O)N(C)C1c1cccs1 (centres undefined)	GPR151 activ 7.5 | GPR151 confirm inactive | GPR119 counter inactive
CN1CCC(N(C(=O)c2ccc(C(F)(F)F)cc2)C2CCN(C)CC2)CC1	GPR151 activ 6.2 | GPR151 confirm inactive | GPR119 counter inactive
Cc1cccc(-n2cc(-c3ccccc3)c3c(NCCc4ccccc4)ncnc32)c1	GPR151 activ 6.0 | GPR151 confirm inactive | GPR119 counter inactive
O=S(=O)(c1ccc(NC(=S)NCC2CCCO2)cc1)N1CCCC1 (centres undefined)	none
COc1ccc2cc3c(N)nn(C(=O)c4cncc(Br)c4)c3nc2c1	none
COc1ccc(CN2CCN(C3CCCC(C)C3)CC2)c(OC)c1 (centres undefined)	none
COc1ccccc1NC(=O)CN1CCC(c2nc3ccc(C)cc3[nH]2)CC1	none
CCSc1ccccc1C(=O)Nc1ccc(OC)cc1[N+](=O)[O-]	none
O=C(O)CCn1nnc2ccccc2c1=O	none
O=C(Nc1nc(-c2cc3ccccc3o2)cs1)c1cc2ccccc2oc1=O	GPR151 activ 21 | GPR151 confirm inactive | GPR119 counter inactive
N#CCCNc1cc(-c2ccc(F)cc2)nc(-c2cccnc2)n1	none
COc1ccc(-n2nc3c(c2NC(=O)c2ccc(C)cc2)CS(=O)(=O)C3)cc1	GPR151 activ 5.4 | GPR151 confirm inactive | GPR119 counter inactive
CCOc1ccc(C(=O)Nc2ccc3c4c(cccc24)C(=O)N3CC)cc1	none
c1ccc(Nc2nc(Nc3nccc4ccccc34)nc3c2ncn3-c2ccsc2)cc1	none
COC(=O)Cn1c2cc(OC)c(OC)cc2c2nc(=O)cc(C)n21	GPR151 activ 8.8 | GPR151 confirm inactive | GPR119 counter inactive
COc1ccccc1OCCOCCN1CC(C)OC(C)C1 (centres undefined)	none
N#Cc1cc2c(nc1SCC(=O)Nc1ccccc1)CCCC2	none
Cc1ccc(NC(=O)COc2ccc(N3CC(C(N)=O)CC3=O)cc2)cc1 (centres undefined)	GPR151 activ 6.4 | GPR151 confirm inactive | GPR119 counter inactive
C=CCOc1ccc(/C=C2/C(=O)NC(=O)N(c3ccc(OCC)cc3)C2=O)cc1OCC	GPR151 activ 7.6 | GPR151 confirm inactive | GPR119 counter inactive
O=C1CC(NCCCc2ccccc2)C(=O)N1c1ccc(Br)cc1 (centres undefined)	GPR151 activ 11.0 | GPR151 confirm inactive | GPR119 counter inactive
COc1ccc(C(CC(=O)O)NC(=O)COc2ccccc2)cc1OC (centres undefined)	none
COc1ccc(S(=O)(=O)Nc2cccc([N+](=O)[O-])c2)c(Cl)c1Cl	GPR151 activ 5.2 | GPR151 confirm inactive | GPR119 counter inactive
CC(C)(C)NC(=O)NC(=O)COC(=O)Cn1cnc2ccccc2c1=O	GPR151 activ 6.8 | GPR151 confirm inactive | GPR119 counter inactive
CCOC(=O)C1(Cc2cccc(OC)c2)CCN(CCO)CC1	GPR151 activ 7.9 | GPR151 confirm inactive | GPR119 counter inactive
CCC[C@@H]1NC(=O)[C@@H]2C[C@H](NCc3cc4ccccc4s3)CN2C1=O	GPR151 activ 5.6 | GPR151 confirm inactive | GPR119 counter inactive
CCOC(=O)C1(Cc2ccc(Cl)cc2)CCN(CCC(C)O)CC1 (centres undefined)	GPR151 activ 5.0 | GPR151 confirm inactive | GPR119 counter inactive
